# “And” between values parts separate entries of the source, which are not always exact repeats. Equal entries are not always repeated. Inconclusive results are not listed. Some structures have more than one record in an assay (separate samples or runs), and their calls can disagree. The source made the active and inactive calls. Calls come from the whole dose curve; as a rule, active = well fitted activation curve with a large enough effect; inconclusive = small, poorly fitted or top-dose-only effect, or effect the other way; inactive = flat fitted curve, though single readings scatter.
# Biological target: Pyruvate kinase PKM (Homo sapiens) (UniProt P14618)
# Experiment: Secondary LDH Assay for Activators of Human Pyruvate Kinase M2 isoform: for Probe SAR
# Settings: purified hPK-M2, LDH-coupled NADH fluorescence kinetic; series mostly up to 58.4 µM; activation: at the top concentration
# Description: NIH Chemical Genomics Center [NCGC] Matthew G. Vander Heiden, M.D., Ph.D. [Harvard Medical School, 77 Avenue Louis Pasteur, Boston, MA 02115] NCGC Assay Overview: Human pyruvate kinase muscle 2 (hPK-M2)enzyme was supplied as a highly purified (>95% pure) preparation from Harvard Medical School and a secondary assay was used to evaluate compounds. This assay couples the formation of pyruvate from hPK-M2 using lactate dehydrogenase (LDH) and NADH. The depletion of NADH is followed in a fluorescent-based kinetic assay that follows the formation of pyruvate to lactate, as catalyzed LDH (described by Hannaert et al., 2002)1 Pyruvate kinase substrates, PEP and ADP, were present in the assay at 0.1 mM and 4 mM respectively. In this kinetic assay initial rates were determined by following the fluorescence of NADH depletion.
# NCGC Assay Protocol Summary: Three uL of substrate mix (final concentration, 50 mM Tris-Cl pH 8.0, 200 mM KCl, 15 mM MgCl2, 0.1 mM PEP, 4.0 mM ADP, and 0.2 mM NADH) was dispensed into black-solid 1536 well plates. 23 nL of compounds were delivered by a pin tool and 1 uL of enzyme mix (final concentrations, 10 nM hPK-M2 and 1 uM of LDH) was added. Plates were immediately placed in ViewLux (Perkin Elmer) and NADH fluorescence was determined at 30 second exposure intervals for between 3 and 6 minutes. Data were normalized to the uninhibited and EC100 activation using known activators such as fructose-bis-phosphate.
# Sequence of Pyruvate kinase PKM (Homo sapiens) (P14618 whole entry, looked up, canonical isoform): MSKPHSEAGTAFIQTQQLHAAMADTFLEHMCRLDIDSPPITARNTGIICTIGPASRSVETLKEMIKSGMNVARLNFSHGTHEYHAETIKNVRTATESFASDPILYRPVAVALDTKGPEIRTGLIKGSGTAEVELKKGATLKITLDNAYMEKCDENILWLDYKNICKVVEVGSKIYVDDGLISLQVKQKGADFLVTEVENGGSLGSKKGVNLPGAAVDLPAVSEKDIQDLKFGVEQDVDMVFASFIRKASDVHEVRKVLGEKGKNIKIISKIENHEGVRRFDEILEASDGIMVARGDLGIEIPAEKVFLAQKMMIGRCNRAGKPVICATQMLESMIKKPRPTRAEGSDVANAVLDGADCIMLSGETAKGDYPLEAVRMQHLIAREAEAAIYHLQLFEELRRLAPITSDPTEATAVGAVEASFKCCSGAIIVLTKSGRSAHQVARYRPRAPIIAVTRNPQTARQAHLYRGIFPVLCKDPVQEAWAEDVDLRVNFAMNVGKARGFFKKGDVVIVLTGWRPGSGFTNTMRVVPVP
Compound,activation,Potency
Cc1ccc(NS(=O)(=O)c2ccc3c(c2)CCC(C)(C)O3)cc1C,11.9% (inactive),–
Cc1cccc(NS(=O)(=O)c2ccc3c(c2)CCC(=O)N3)c1,–,1.83 µM (active)
Cc1ccc(NS(=O)(=O)c2cc3c(cc2N(C)C)NC(=O)CC3)cc1C,–,1.03 µM (active)
Cc1cc(N2C(=O)c3ccccc3C2=O)n[nH]1,-8.74% (inactive),–
Cc1ccc(N(C)S(=O)(=O)c2ccc3c(c2)CCC(=O)N3)cc1C,0.911% (inactive),–
Cc1ccn2c(NC3CCCCC3)c(-c3ccc(C)o3)nc2c1,-14.6% (inactive),–
Cc1cc(C)n2c(Nc3ccccc3)c(-c3ccc(C)o3)nc2n1,-2.4% (inactive),–
COc1ccc(N2C(=O)c3ccccc3C2=O)cc1,1.75% (inactive),–
O=C1c2ccccc2C(=O)N1C1CCCCC1,3.59% (inactive),–
O=C1CCc2cc(S(=O)(=O)NCc3ccccc3)ccc2N1,23.2% (inactive),–
Cc1ccc(NS(=O)(=O)c2ccc(N3CCCC3=O)cc2)cc1C,14.4% (inactive),–
COc1cccc(Cn2ncc3c4sc(S(C)=O)cc4n(C)c3c2=O)c1 (stereo not drawn),–,410 nM (active) and 206 nM (active)
Cc1ccc2nc(-c3cccs3)c(Nc3ccccc3)n2c1,-15.2% (inactive),–
COc1cccc(OC2=NS(=O)(=O)c3ccccc32)c1,4.89% (inactive),–
Cc1ccc2nc(-c3ccc(C)o3)c(Nc3ccc4c(c3)OCO4)n2c1,–,29.1 µM (active)
COc1cc(N2C(=O)c3ccccc3C2=O)c2ncccc2c1,4.6% (inactive),–
Cc1ccc(NS(=O)(=O)c2cc3c(cc2Cl)CCC(=O)N3)cc1C,–,0.461 µM (active)
O=C1c2ccccc2C(=O)N1c1cccc2cnccc12,-6.12% (inactive),–
O=S(=O)(c1ccc2c(c1)OCCO2)N1CCN(S(=O)(=O)c2c(F)cccc2F)CC1,–,5.8 µM (active)

Compound,activation,Potency
COc1cccc(N2C(=O)c3ccccc3C2=O)c1,17.9% (inactive),–
O=C1c2ccccc2C(=O)N1c1nccs1,9.77% (inactive),–
Cc1cc2c(s1)c1cnn(Cc3cc(F)ccc3F)c(=O)c1n2C,–,0.447 µM (active)
O=C1c2ccccc2C(=O)N1c1ccncc1,11.9% (inactive),–
O=C1c2ccccc2C(=O)N1Cc1ccncc1,1.93% (inactive),–
COc1ccc(NS(=O)(=O)c2ccc3c(c2)CCC(=O)N3)cc1,24.1% (inactive),–
O=C1c2ccccc2C(=O)N1Cc1cccnc1,4.44% (inactive),–
O=C1c2ccccc2C(=O)N1c1ccc2ccccc2n1,-12.5% (inactive),–
Cc1ccc(NS(=O)(=O)c2cccc(F)c2)cc1C,18.4% (inactive),–
Cc1cc2c(s1)c1cnn(Cc3ccccc3F)c(=O)c1n2C,–,inactive and 291 nM (active)
COc1ccc(S(=O)(=O)Nc2ccc(C)c(C)c2)cc1,13.8% (inactive),–
O=C1c2ccccc2C(=O)N1c1noc2ccccc12,-11.1% (inactive),–
Cc1ccc(NS(=O)(=O)c2ccc3c(c2)CCN(C(=O)C(F)(F)F)C3)cc1C,16.1% (inactive),–
COc1ccccc1OC1=NS(=O)(=O)c2ccccc21,-4.13% (inactive),–
O=C1CCc2cc(S(=O)(=O)Nc3cccnc3)ccc2N1,-4.47% (inactive),–
CC(=O)Nc1cccc(S(=O)(=O)Nc2ccc(C)c(C)c2)c1,11.3% (inactive),–
O=S1(=O)N=C(Oc2cccc(Cl)c2)c2ccccc21,-0.852% (inactive),–
Cc1ccc(NC(=O)c2ccc3c(c2)CCC(=O)N3)cc1C,-2.96% (inactive),–
O=C1c2ccccc2C(=O)N1Cc1ccccn1,6.36% (inactive),–

# Reference: PubChem BioAssay AID2576 (National Center for Advancing Translational Sciences (NCATS), 2010)
